Hits are enriched below; roughly 0.36% of the tested compounds scored in any of these assays.
SNCA viab count: cell viability loss counter-screen | 0.12% of 150,000 active | Potency, µM (top dose mostly 57.1 µM), for inactives: at the highest dose activity change, negative = cytotoxicity, most hits filed as cytotoxic | HEK-293-SNCA-luc viability, GF-AFC fluorescence, 24 h | AID 1671193;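 further: potency means the concentration at half of the fitted maximal effect; 0% = DMSO-treated cells and -100% = medium-only wells without cells; nearly all actives have a fitted effect of over 30% in size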
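HEK-293-SNCA-luc cells (1500/well) plated 24 h, then exposed 24 h to a dilution series; GF-AFC added 30 min at 37C, fluorescence 405/540 nm; normalised to medium-only and DMSO wells, Hill fit.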
SNCA expr inhib: inhibitors of alpha-synuclein (SNCA) gene expression. 0.17% of 140,000 active. AID 1671194. HEK-293 SNCA-luciferase knock-in, luminescence, 24 h. Potency, µM (doses to about 57.2 µM), inactives show at the top dose activity change, negative = inhibition, most hits filed as inhibitors;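 further: potency means the concentration at half of the fitted maximal effect; plate controls were DMSO cells for no effect and cell-free wells for full effect; nearly all actives have a fitted effect of over 45% in size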
GPT2 inh: inhibitors of human GPT2 alanine aminotransferase; Q8TD30; Recombinant GPT2, coupled pyruvate oxidase/HRP Amplex Red fluorescence; Potency, µM (series often up to 57.7 µM), for the others: at the highest dose activity change, negative = inhibition, actives largely listed as inhibitors; 0.25% of 100,000 active; further: potency means the concentration at half of the fitted maximal effect; on the % scale 0 is the no-effect control and ±100 the full control effect; nearly all actives have a fitted effect of over 60% in size
Target sequence (Q8TD30 whole entry, looked up): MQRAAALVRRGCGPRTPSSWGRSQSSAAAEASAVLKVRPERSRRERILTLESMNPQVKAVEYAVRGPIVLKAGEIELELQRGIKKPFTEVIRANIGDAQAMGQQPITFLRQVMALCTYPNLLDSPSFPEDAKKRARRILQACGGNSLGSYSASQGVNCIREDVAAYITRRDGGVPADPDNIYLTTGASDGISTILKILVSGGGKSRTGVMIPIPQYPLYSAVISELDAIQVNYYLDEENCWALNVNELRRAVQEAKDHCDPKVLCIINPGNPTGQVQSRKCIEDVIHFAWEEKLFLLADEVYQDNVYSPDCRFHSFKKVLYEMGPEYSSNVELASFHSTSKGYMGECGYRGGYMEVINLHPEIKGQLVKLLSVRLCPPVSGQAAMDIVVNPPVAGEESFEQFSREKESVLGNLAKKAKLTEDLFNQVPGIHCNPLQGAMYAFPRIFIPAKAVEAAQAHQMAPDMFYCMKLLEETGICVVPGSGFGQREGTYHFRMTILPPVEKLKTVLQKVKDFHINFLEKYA
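GPT2 10ng/uL, a-KG 250uM, L-Ala 2mM, HEPES pH7.5 + 0.0001% Tween; 30 min RT. Then Amplex mix (PO/HRP/ThPP), 30 min RT dark, fluorescence. AOA 50uM used as positive control.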
GPT2 conf: human alanine aminotransferase 2 inhibition, confirmatory; Potency, µM, actives largely listed as inhibitors; shares compounds with GPT2 inh; AID 1671187; GPT2 enzyme, coupled Amplex Red pyruvate fluorescence; 90% of 95 active
* marks the source's active call; other numbers are inactive results; i = inactive; ? = inconclusive; / = no result shown; ! = repeats disagree; [ ] = dose if it differs, or a comment. The call rests on the fitted dose curve; in most records, active means well fitted curve in the direction sought with a large enough effect; inconclusive means small, poorly fitted or top-dose-only effect, or another doubt; inactive means no such curve, though single readings can be large; an effect the other way counts as inactive or inconclusive.

SMILES | SNCA viab count | SNCA expr inhib | GPT2 inh | GPT2 conf
Cc1noc(C)c1S(=O)(=O)N1CCC2(CC1)CC(Cc1ccccc1)CCO2 (stereo not given) | 2% | 24% | i | /
COc1ccc(Nc2ncc(C(=O)N3CCN(c4cccc(Cl)c4)CC3)c3ccccc23)cc1 | 12% | -6% | / | /
O=C(Cc1ccc(N(Cc2cccc(F)c2)C(=O)c2ccco2)cc1)NCc1ccco1 | 7% | -24% | -4% | /
COC[C@@H]1CN(Cc2cccc(C#N)c2)C[C@H]1C(=O)N(C)C | -16% | 7% | -3% | /
COc1ccccc1-c1cc(C(F)(F)F)nc(S(=O)(=O)CCCC(=O)Nc2ccccc2F)n1 | -2% | 40% | / | /
COc1ccc(-c2nn(-c3ccccc3C)cc2CN(C)C(C)c2ccncn2)cc1F (stereo not given) | -17% | -1% | i | /
COc1ccc(C(=O)NC2CCN(Cc3ccc(-c4ccccc4OC)cc3)C2)cc1 (stereo not given) | -4%[12.5 µM] | -16% | i | /
CN(C)c1ccc(-c2nccc(Nc3ccc(F)cc3)n2)cc1 | -18% | 123% | / | /
CCOc1cc(N2CCC(O)CC2)ccc1Nc1ncc2c(n1)N(C1CCCC1)CCC(=O)N2C | -16% | / | ? | /
COc1ccc(NC(=O)NCC2CCCN(C(C)C)C2)cc1OC (stereo not given) | 3% | -4% | i | /
O=C(NCc1ccc(F)cc1)C1CCCCN1Cc1ccc(-c2ccsc2)cc1 (stereo not given) | -12% | -10% | ? | /
COc1cc(N2CCC(C(N)=O)CC2)ccc1Nc1nc(N)c(Cl)c(Nc2ccccc2S(=O)(=O)C(C)C)n1 | ? | ? | 1.4µM* | 3.9*
COc1cc(N2CCC(N3CCN(C)CC3)CC2)ccc1Nc1ncnc(Nc2ccccc2S(=O)(=O)C(C)C)n1 | ? | ? | 4.3µM*! | 1.5*
Cc1ccc(NC(=O)CN2C(=O)COc3ccc(S(=O)(=O)N4CCCCCC4)cc32)cc1C | ? | -8% | / | /
CC(C)c1nnc(NC(=O)c2nc(S(=O)(=O)Cc3ccccc3)ncc2Cl)s1 | 22µM* | ? | / | /
CC(=O)NC1(C)CN(c2ccc(OC(F)(F)F)cc2)C1 | 4%[87.6 µM] | 6%[87.6 µM] | -9%[88.5 µM] | /
COc1cc(N2CCN(C)CC2)ccc1Nc1nccc(-c2cn(C)c3cnccc23)n1 | -13% | / | 3.5µM* | 2.4*
COc1cccc(S(=O)(=O)N2CC(n3cc(C(=O)NCC4CC4)nn3)C2)c1 | 2% | 24% | i | /
CCC(c1cccs1)N1C(=O)[C@H]2CN(S(=O)(=O)c3ccccc3)C[C@H]2C1=O (stereo not given in full) | 4% | -19% | i | /
CN1CCOc2c(C(=O)N3CC[S+](=O)([O-])CC3)cc(N3CCOCC3)cc21 | / | / | / | 2*
COc1cc(N2CCN(C)CC2)ccc1Nc1nc(N)c(C(=O)c2c(Cl)cccc2Cl)s1 | -17% | ? | ? | /
Cc1cccc(-c2cccc(CN3CCC(NC(=O)N(C)C)CC3)c2)c1 | 5% | 9% | -1% | /
COc1ccc(NC(=O)N2CCc3c(C(=O)NCCCN(C)C)cccc32)cc1 | 4% | ? | -3% | /
Cc1ccc(-n2ncc3c(N4CCCCCC4)ncnc32)cc1Cl | 2% | 9% | / | /
O=C(NCCc1ccccc1F)c1ccc2nnc(-c3cc(C(F)(F)F)cc(C(F)(F)F)c3)n2c1 | ? | -9% | ? | /
SMILES | SNCA viab count | SNCA expr inhib | GPT2 inh | GPT2 conf
O=C(NCc1ccc(Cl)cc1)c1cn2cc(-c3cccc(C(F)(F)F)c3)sc2n1 | -21% | -3% | i | /
COc1ccc(N2CC3CCC(C2)N3Cc2ccccc2)cc1 | 10% | -6% | ? | /
O=C(c1cccc(Cl)c1)N1CCC(C(=O)N2CCC(N3Cc4ccccc4C3=O)CC2)CC1 | -10% | -5% | 1% | /
CC(C)Sc1ncc(Cl)c(C(=O)Nc2ccc(S(=O)(=O)N(C)c3ccccc3)cc2)n1 | 0% | -9% | / | /
O=C(CCS(=O)(=O)c1nc(-c2cccs2)cc(C(F)(F)F)n1)Nc1ccc(OC(F)(F)F)cc1 | -1% | 2% | / | /
COc1ccc(-c2nn(-c3ccccc3C)c(OC(C)=O)c2-c2ccc(NC(C)=O)cc2)cc1OC | -18% | -21% | i | /
COc1ccc(CCC(=O)N2CCOc3ccc(N4CCCC4)cc3C2)cc1 | -14% | ? | 3.2µM* | 1.5*
CN1CCN(c2ccc(-c3cccc(N)c3)nn2)CC1 | -5% | 22µM* | i | /
Clc1ccc2c(c1)Nc1ccccc1S2 | -16%[23.9 µM] | -42%[25.6 µM] | ? | 3.4*
Cc1ccc(CS(=O)(=O)c2ncc(Cl)c(C(=O)Nc3nc4ccc(F)cc4s3)n2)cc1 | 9% | ? | / | /
CCOc1ccc(C(=O)N2CCC(Cc3nc(-c4ccc(F)cc4)no3)CC2)cc1OCC | -20% | ? | -3% | /
COC1CN(c2cccc(F)c2)C12CCN(S(=O)(=O)c1cccc(F)c1)CC2 (stereo not given) | -18% | -11% | i | /
Cc1cc2c(s1)Nc1ccccc1N=C2N1CCN(C)CC1 | -29% | 0% | ? | 8.6*
O=C(NCC1CCCCC1)c1nc2sccn2c1-c1ccccc1 | ? | ? | i | /
Cc1ccc(-n2nc3c(=O)n(CCCC(=O)NCCc4ccccc4)nc(C)c3c2C)cc1 | 5% | 22% | / | /
c1ccc(Nc2cc3c(cn2)NCCN(Cc2ccsc2)C3)cc1 | -14%[87.6 µM] | 0%[87.6 µM] | ? | 2.5*
CNC(=O)c1cccc(-c2cnc(Nc3ccccc3)c3c2CCO3)c1 | -17%[87.6 µM] | 172%[87.6 µM] | 5%[88.5 µM] | /
COc1ccc(N2CC(C)(NC(C)=O)C2)cc1 | / | / | / | 3.5*
Cc1ccc(C(=O)Nc2cccc(-c3ccc(N4CCN(C)CC4)nn3)c2)cc1C | -10% | 14% | i | /
CCN1CCN(c2ccc(-c3cccc(N)c3)nn2)CC1 | 1% | ? | i | /
CCCCCNC(=O)C1CCCN1C(=O)c1cccc(-c2cccc(OC)c2)c1 (stereo not given) | -6%[12.5 µM] | 8%[87.6 µM] | -14%[88.5 µM] | /
Cc1ccc(-n2ncc3c(N4CCCCC4)ncnc32)cc1 | 3% | 0.89µM* | / | /
COc1cccc(CNC(=O)c2cc(C(C)(C)C)nc3c2cnn3C)c1 | 1% | 12% | -8% | /
COc1cccc(-c2nn(-c3ccccc3)c(OC(C)=O)c2-c2ccc(NC(=O)C3CCCC3)cc2)c1 | 2% | -4% | 7.1µM* | /
Cc1nn2c(c1-c1ccccc1OCc1ccccc1)N(Cc1ccccc1)CCC2 | ? | ? | 0%[88.5 µM] | /
CNC(=O)c1cc(Nc2cccc(N(C)C)c2)cc2c1OCCN2Cc1cccnc1 | 7%[87.6 µM] | 6%[87.6 µM] | ? | 3.5*
COc1ccc(N2CCN(C3CCCN(Cc4cc(=O)[nH]c(=O)[nH]4)C3)CC2)cc1 (stereo not given) | -1% | 6% | ? | 6.9*
Cc1ccc(-c2c(C(=O)NCc3ccccn3)nc3sccn23)cc1 | -16% | -15% | i | /
COCCN1CCNc2cc(Nc3ccc(N4CCOCC4)cc3)ncc2C1 | 6%[87.6 µM] | 20%[87.6 µM] | ? | 5.6*

From PubChem BioAssay
